In PubChem BioAssay (EPA / NIEHS) one finds AC50 and outcome data, which are given here for 5 compounds.

The nature of assay [1]: TOX21_p53_BLA_p2_viability: Viability Assessment in the Tox21 HCT-116 p53 Agonism Beta-lactamase Assay, Phase 2 (AID 2283591).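 Further: actives lower the ATP signal meaning cytotoxicity.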 The method, boiled down:
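HCT116 p53-bla cells, 4000/well, dosed after 5 h plating (217-fold dilution of DMSO stocks) and incubated 16 h at 37C. Viability taken as cellular ATP by CellTiter-Glo luminescence after 30 min RT; signal loss marks cytotoxicity.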

Assay [2] concerns the target Cellular tumor antigen p53 (Homo sapiens) (UniProt P04637). As to the kind of experiment: TOX21_p53_BLA_p2_ratio: Tox21 HCT-116 p53 Agonism Beta-lactamase Assay, Ratio, Phase 2 (AID 2283592). In outline: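 An inducible beta-lactamase reporter in HCT116 cells signals p53 pathway activation. After 16 h chemical exposure at 37C, cells load CCF4-AM substrate for 2 h at room temperature; activity is the cleaved/uncleaved emission ratio relative to DMSO.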

Assay [3] is described as follows: TOX21_p53_BLA_p3_viability: Viability Assessment in the Tox21 HCT-116 p53 Agonism Beta-lactamase Assay, Phase 3 (AID 2283593).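 Further: cells exposed to compound for 16 h before reading.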 The method, boiled down: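 HCT116 cells, 4000/well, dosed 5 h after plating by pin transfer (217-fold dilution from DMSO stock) and incubated 16 h at 37C, 5% CO2. Viability read as ATP luminescence with CellTiter-Glo after 30 min at room temperature.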

Assay [4] has as its target Cellular tumor antigen p53 (Homo sapiens) (UniProt P04637). Nature of the assay: TOX21_p53_BLA_p3_ratio: Tox21 HCT-116 p53 Agonism Beta-lactamase Assay, Ratio, Phase 3 (AID 2283596). In outline:
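HCT116 p53-bla cells (4000/well) given compound in DMSO (217-fold dilution) after 5 h, incubated 16 h at 37C. CCF4-AM substrate 2 h at room temperature; 460/530 nm emission ratio, gain fitted against DMSO.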

Assay [5] is described as follows: TOX21_p53_BLA_p4_viability: Viability Assessment in the Tox21 HCT-116 p53 Agonism Beta-lactamase Assay, Phase 4 (AID 2283597).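 Further: hits lower the luminescence signal meaning cytotoxicity.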 The method, boiled down:
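Compound exposure of HCT116 cells lasts 16 h at 37C, 5% CO2, with DMSO stocks diluted 217-fold. Cellular ATP is then quantified by CellTiter-Glo luminescence after 30 min at room temperature.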

In assay [6] the target is Cellular tumor antigen p53 (Homo sapiens) (UniProt P04637). As to the kind of experiment: TOX21_p53_BLA_p5_ratio: Tox21 HCT-116 p53 Agonism Beta-lactamase Assay, Ratio, Phase 5 (AID 2283599). The method, boiled down: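 HCT-116 p53-bla cells (4000/well) plated 5 h, dosed with compound (217-fold DMSO dilution) for 16 h at 37 C; CCF4-AM substrate 2 h at room temperature. Activity is the 460/530 nm emission ratio (405 nm excitation), fitted in gain-of-signal direction versus DMSO.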

The nature of assay [7]: TOX21_p53_BLA_p5_viability: Viability Assessment in the Tox21 HCT-116 p53 Agonism Beta-lactamase Assay, Phase 5 (AID 2283600). The method, boiled down:
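Counter-readout for cytotoxicity: ATP-dependent luminescence from CellTiter-Glo, read in the beta-lactamase wells after 30 min at RT, following a 16 h compound exposure at 37C.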

In assay [8] the target is Cellular tumor antigen p53 (Homo sapiens) (UniProt P04637). Nature of the assay: TOX21_p53_BLA_p4_ratio: Tox21 HCT-116 p53 Agonism Beta-lactamase Assay, Ratio, Phase 4 (AID 2283601). The method, boiled down:
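HCT-116 p53 beta-lactamase reporter cells (4000/well) preincubated 5 h, then compound (217-fold dilution of DMSO stock) for 16 h at 37C. CCF4-AM substrate added 2 h at room temperature; 460/530 nm emission ratio fitted upward versus DMSO.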

A further assay addresses THRA (gene 7067) (UniProt P10827). As to the kind of experiment: TOX21_TRA_COA_Antagonist_Followup_ratio: Tox21 Thyroid Hormone Receptor alpha Antagonism through Coactivator Recruitment Follow-Up Assay, Ratio (AID 2283953). In outline: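 520:495 nm emission ratio (excitation 340 nm) reports fluorescein-SRC-2 peptide recruitment to GST-TRα LBD by TR-FRET with Tb anti-GST antibody. Values were normalized to DMSO (0%) and T3 control wells (100%); loss of signal indicated antagonism.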

A short description of assay [9]: TOX21_TRB_BLA_Antagonist_Followup_viability: Viability Assessment in the Tox21 Thyroid Hormone Receptor beta Antagonism Beta-lactamase (BLA) Follow-Up Assay (AID 2283961). In outline:
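Cytotoxicity is measured in parallel with the antagonist-mode TRβ beta-lactamase screen, using ATP-coupled luciferase luminescence. Engineered HEK293T cells are treated for 18 h with 11-point compound series in triplicate.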

The next assay deals with THRB (gene 7068) (UniProt P10828). Nature of the assay: TOX21_TRB_COA_Antagonist_Followup_ratio: Tox21 Thyroid Hormone Receptor beta Antagonism through Coactivator Recruitment Follow-Up Assay, Ratio (AID 2283967). In outline: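 Cell-free TR-FRET: GST-TRb LBD (5.0 nM) with fluorescein-SRC-2 peptide (200 nM) and Tb anti-GST antibody (2 nM), 0.10% BSA. 520:495 nm emission ratio normalized to DMSO (0%) and T3 (100%).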

For assay [10], the target named is Retinoic acid receptor RXR-alpha (Homo sapiens) (UniProt P19793). As to the kind of experiment: TOX21_TR_RXR_BLA_Antagonist_Followup_ratio: Tox21 Thyroid Hormone Receptor beta Retinoid X Receptor alpha (RXRa) Antagonism Beta-lactamase (BLA) Follow-Up Assay, Ratio (AID 2283972). The method, boiled down: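 Antagonist mode used GAL4 UAS-driven beta-lactamase in HEK293T cells expressing RXRa, treated for 16 h with compound concentration series. Activity was taken from the blue/green (460:530 nm) ratio of cleaved to uncleaved substrate.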

A short description of assay [11]: TOX21_TR_RXR_BLA_Antagonist_Followup_viability: Viability Assessment in the Tox21 Thyroid Hormone Receptor beta Retinoid X Receptor alpha (RXRa) Antagonism Beta-lactamase (BLA) Follow-Up Assay (AID 2283979). In outline: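 RXRa-bla HEK293T cells (2,500/well, phenol red-free DMEM, 2% charcoal-stripped FBS) were attached 5 h, then exposed to compounds at 11 concentrations in triplicate for 16 h at 37C. Viability measured by CellTiter-Glo ATP luminescence, bidirectional fitting versus DMSO.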

Assay [12] is described as follows: CCTE_Harrill_HTTr_Viability_MCF7: CCTE's 6-hour Cell Viability Assessment for the High-Throughput Transcriptomics (HTTr) Platform, in MCF-7 cells cultured in DMEM + 10% fetal bovine serum, Harrill Lab (AID 2284010; active means hit-call score of the fitted dose curve at least 0.9, where 1 is the maximum; inactive means score below 0.9). In outline: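 MCF-7 cells in DMEM + 10% FBS, 384-well, exposed 6 h to an eight-point dilution series. Membrane integrity scored by high-content imaging of propidium iodide exclusion; bidirectional fit versus DMSO.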

A short description of assay [13]: CCTE_Harrill_HTTr_CellCount_MCF7: CCTE's Cell Proliferation Assessment for the High-Throughput Transcriptomics (HTTr) Platform, Harrill Lab (AID 2284012).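 Further: cells exposed to compound for six hours; intended direction is loss of nuclei count meaning fewer cells.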 The method, boiled down: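 MCF7 cells exposed 6 hours to an eight-point dilution series; Hoechst-stained nuclei counted by high-content imaging. Bidirectional curve fitting against DMSO baseline.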

Inconclusive results are not listed. Active and inactive are the calls of the source. How the source made its calls, unless noted: active means hit-call score of the fitted dose curve at least 0.9, where 1 is the maximum; inconclusive means response in the unintended direction; inactive means score below 0.9.

Cellular tumor antigen p53 (Homo sapiens), sequence (P04637 whole entry, looked up): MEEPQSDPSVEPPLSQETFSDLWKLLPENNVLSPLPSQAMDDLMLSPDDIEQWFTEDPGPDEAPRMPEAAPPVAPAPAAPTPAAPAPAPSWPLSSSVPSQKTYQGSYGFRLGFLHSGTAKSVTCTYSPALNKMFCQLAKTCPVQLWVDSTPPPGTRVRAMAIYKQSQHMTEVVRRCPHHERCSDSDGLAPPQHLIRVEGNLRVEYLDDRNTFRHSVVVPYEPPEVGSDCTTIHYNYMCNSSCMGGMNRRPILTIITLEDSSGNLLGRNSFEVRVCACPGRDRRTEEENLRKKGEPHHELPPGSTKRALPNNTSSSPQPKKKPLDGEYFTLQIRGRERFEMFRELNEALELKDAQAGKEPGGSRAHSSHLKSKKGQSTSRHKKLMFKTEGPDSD
THRA (gene 7067), sequence (P10827 whole entry, looked up, the tested form may be a part): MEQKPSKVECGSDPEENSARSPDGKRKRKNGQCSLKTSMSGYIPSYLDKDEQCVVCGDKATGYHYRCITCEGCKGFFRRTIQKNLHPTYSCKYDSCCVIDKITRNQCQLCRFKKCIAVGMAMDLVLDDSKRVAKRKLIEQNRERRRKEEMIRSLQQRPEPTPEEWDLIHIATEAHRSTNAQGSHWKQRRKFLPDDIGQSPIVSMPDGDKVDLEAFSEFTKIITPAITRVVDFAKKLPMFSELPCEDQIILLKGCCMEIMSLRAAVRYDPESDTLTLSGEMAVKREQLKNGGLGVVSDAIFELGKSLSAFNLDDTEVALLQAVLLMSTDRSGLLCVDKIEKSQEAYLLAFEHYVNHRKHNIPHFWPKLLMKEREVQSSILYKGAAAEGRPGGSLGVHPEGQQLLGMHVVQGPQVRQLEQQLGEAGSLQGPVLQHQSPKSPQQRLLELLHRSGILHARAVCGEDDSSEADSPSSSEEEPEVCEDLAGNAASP
Retinoic acid receptor RXR-alpha (Homo sapiens), sequence (P19793 whole entry, looked up, the tested form may be a part): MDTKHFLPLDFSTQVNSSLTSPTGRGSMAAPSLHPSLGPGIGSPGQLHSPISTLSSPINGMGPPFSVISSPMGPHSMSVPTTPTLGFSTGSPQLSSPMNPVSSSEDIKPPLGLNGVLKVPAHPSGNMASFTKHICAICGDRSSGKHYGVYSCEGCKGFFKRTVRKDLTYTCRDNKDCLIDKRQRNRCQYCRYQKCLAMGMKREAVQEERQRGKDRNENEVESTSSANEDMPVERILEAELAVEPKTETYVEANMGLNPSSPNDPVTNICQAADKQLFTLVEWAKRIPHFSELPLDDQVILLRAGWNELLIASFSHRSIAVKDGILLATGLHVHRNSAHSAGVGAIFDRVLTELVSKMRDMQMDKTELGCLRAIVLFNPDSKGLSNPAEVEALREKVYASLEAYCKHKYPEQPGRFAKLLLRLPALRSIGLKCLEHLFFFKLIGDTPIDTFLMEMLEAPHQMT
THRB (gene 7068), sequence (P10828 whole entry, looked up, the tested form may be a part): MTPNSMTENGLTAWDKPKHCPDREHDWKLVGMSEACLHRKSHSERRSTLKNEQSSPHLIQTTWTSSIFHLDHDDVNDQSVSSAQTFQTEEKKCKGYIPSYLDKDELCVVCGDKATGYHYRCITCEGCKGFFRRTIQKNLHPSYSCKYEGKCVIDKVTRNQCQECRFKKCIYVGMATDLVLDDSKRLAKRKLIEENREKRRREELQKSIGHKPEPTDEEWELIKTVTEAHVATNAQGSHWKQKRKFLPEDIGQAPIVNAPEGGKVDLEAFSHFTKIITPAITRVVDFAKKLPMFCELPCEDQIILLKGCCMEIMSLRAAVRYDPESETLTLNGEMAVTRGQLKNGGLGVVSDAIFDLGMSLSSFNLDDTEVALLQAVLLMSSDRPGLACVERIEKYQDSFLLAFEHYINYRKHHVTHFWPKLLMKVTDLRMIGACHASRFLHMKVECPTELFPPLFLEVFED

What is called AC50 is the concentration at which the activity in the assay is half-maximal. Take `O=c1oc2ccccc2c(O)c1Cc1c(O)c2ccccc2oc1=O`: the AC50 was 8.02 µM (active) in assay [1]; 6.79 µM (active) in assay [2]; 0.819 µM (active) in [3]; 1.07 µM (active) in [4]; 3.3 µM (active) in [5]; 3.93 µM (active) in [6]. For the same compound, in [8], the half-maximal activity concentration (AC50) is 3.95 µM (active). Also, the compound was called inactive (in [7]; with THRA (gene 7067); in [9]; with THRB (gene 7068); in [10]; in [11]).

On to `O=C1c2ccccc2C(=O)C1C(=O)C(c1ccccc1)c1ccccc1`, for which the compound was called inactive in assay [1], in assay [3], in [4], in assay [6] and in [7]. Further, the AC50 in assay [2] was 37.1 µM (active); in [5], 44 µM (active); in [8] it was 36.6 µM (active).

Regarding `O=Cc1ccccc1`, the compound was called inactive in [1], in assay [2], in assay [3], in [4], in assay [5] and in [6]. The compound was classed as inactive in assay [7] and in [8].

In the case of `CCCCCCCCCCCCN=C(N)N`, the result in [1], in assay [2], in assay [3], in assay [4], in assay [5] and in assay [6] was inactive. Moreover, the result in assay [7], in [8], in [12] and in assay [13] was inactive.

As for `CCCCCl`, the call in [1], in [2], in assay [3], in [4], in assay [5] and in assay [6] was inactive. For the same compound, the result in assay [7] and in [8] was inactive.
